These results are taken from PubChem BioAssay AID743279 (National Center for Advancing Translational Sciences (NCATS), 2014).

Hit rate of the full screen: of about 360,000 compounds, about 17,000 (4.7%) were called active. Not shown: some 5% with an inconclusive outcome. Rule as the data show it: active = activity change below about -50%; inconclusive = mostly about -30% to -49%; inactive = weaker than that. Shown is part of a subset that was picked to be rich in actives.
% is scaled to controls: 0 for no effect and ±100 for the full control effect.

A short description of this test: qHTS for Inhibitors of Inflammasome Signaling: IL-1-beta AlphaLISA Primary Screen. Particulars: THP-1 LPS/ATP IL-1B secretion, 16 h; at 57.5 µM, active compounds read low. From the text: Inflammasomes are a set of intracellular multi-protein complexes that enable autocatalytic activation of inflammatory caspases and drive the innate immune response to counter harmful agents. […] A qHTS assay, based on AlphaLISA technology, was developed to screen the Molecular Libraries Small Molecule Repository (MLSMR) to look for novel inflammasome inhibitors. The assay detects IL-1B using AlphaLISA anti-IL-1B acceptor and donor beads. A decreased emission signal, indicating reduced IL-1B secretion, is the desired outcome for this assay. NIH Chemical Genomics Center [NCGC] NIH Molecular Libraries Probe Centers Network [MLPCN] MLPCN Grant: MH095513 Assay Provider: Shyam Biswal Ph.D., Johns Hopkins University Immunity. 2012 Jul 27;37(1):85-95. PMID: 22819042 [2] Curr Pharm Des. 2012;18(16):2320-8. PMID: 22390695
Three microliters containing 3000 THP-1 cells were dispensed into the wells of solid, white, tissue culture treated Greiner 1,536-well plates. Library compounds and positive control, Glyburide, were pin-transferred (23 nL) by a Kalypsys pin-tool equipped with a 1,536-pin array, resulting in final compound concentration ranges of 2.5 nM to 57.5 uM. After 1 hr of cell culture incubation (37 °C, 5% CO2), 1 microL of 1 microg/mL lipopolysaccharide (250 ng/mL, final) and 5 mM ATP (1.25 mM, final) were added to stimulate the cells. After 16 hr of cell culture incubation with the compounds, 1.5 uL of anti-IL-1B acceptor beads (6 ug/mL, final) and biotinylated antibody (0.6 nM, final) were added to the plate, followed by a 1 hr incubation at ambient temperature. To detect the secreted IL-1B, 1.5 uL of AlphaLISA SA-Donor beads (24 ug/mL, final) were added, followed by 30 min of incubation in the dark at ambient temperature. The AlphaLISA signal was read by a PerkinElmer EnVision plate reader with an ultrasensitive luminescence detector and 1536 Plate HTS AlphaScreen aperture (excitation of 680nm and emission of 615nm).
In general terms: qHTS replaces the single test concentration by a dilution series.
Regarding `CN(C)c1ccc(C(CC(=O)O)C(=O)O)cc1` (stereo not given), the activity change was 15% (inactive).
Regarding `O=C(Nc1nnc(C2CC2)s1)c1ccccn1`, the activity change was 12.6% (inactive).
The value for `O=S1(=O)CC(N2CCN(c3ccccn3)CC2)CN1Cc1ccc(F)cc1` (stereo not given) was -7.1% (inactive); that for `CC1CCN(C(=S)c2ccc(-c3ccc(Cl)cc3Cl)o2)CC1` was -11.9% (inactive).
Turning to `O=C(Nc1ccc(C(=O)O)cc1)/C(=C/c1ccc([N+](=O)[O-])cc1)NC(=O)c1ccccc1`, the activity change was -62.1% (active).
On to `COc1cccc2cc(C(=O)NCc3ccc(C)cc3)c(=N)oc12`, for which the activity change is -59.4% (active).
With `Cc1cccc(C2c3c(n(C)c(=O)n(C)c3=O)N=C3c4ccccc4C(=O)C32)c1` (stereo not given) the figure was 13.5% (inactive).
Turning to `O=C(Cc1cccc2ccccc12)NNC(=O)Nc1ccc(Cl)cc1`, the activity change is -50% (active).
In the case of `CCOC(=O)c1cc(-c2sc(NC(=O)c3ccccc3)nc2C)n(CCO)n1`, the activity change was -3.33% (inactive).
In the case of `CN(C)c1ccc(/C=N/Nc2cc(N3CCOCC3)nc(N3CCOCC3)n2)cc1`, the activity change was -1.5% (inactive).
With `O=C(c1ccc(Oc2ccc(Cl)cc2)c([N+](=O)[O-])c1)N1CCCC1` the figure was -22.3% (inactive).
`Cc1ccc(-c2cc(C(=O)NC3CCN(Cc4ccccc4)CC3)c3ccccc3n2)cc1`: the activity change is -4.22% (inactive).
As for `COc1ccc(CCC(=O)Nc2ccc(Cl)c(S(=O)(=O)N3CCOCC3)c2)cc1OC`, the activity change was -24.7% (inactive).
For the compound `Oc1ccccc1-c1cc(-c2ccc(Cl)cc2)n[nH]1`, the activity change was -71.3% (active).
Regarding `CCCCOC(=O)CCCc1ccc([N+](=O)[O-])cc1[N+](=O)[O-]`, the activity change was 17.5% (inactive).
With `O=C(/C=C/c1ccc(Cl)cc1)N1CCN(c2ccccc2[N+](=O)[O-])CC1` the figure was -78.3% (active).
Regarding `COc1ccccc1-c1sc2ccccc2c1-c1ccc(Br)nc1`, the activity change is 26.6% (inactive).
Regarding `O=C1CCC(C(=O)OCC(=O)Nc2ccc(OC(F)F)cc2)=NN1`, the activity change was -2.22% (inactive).
For `CCOC(=O)c1c(NC(=O)CCl)sc(C(=O)N(CC)CC)c1C`, the activity change is -99.1% (active).
The value for `COc1ccc(C(=O)N2CCCN(C)CC2)c(OC)c1` was 33.4% (inactive); that for `O=C(/C=C\c1ccc2c(c1)OCO2)NC1(C(=O)Nc2ccc3c(c2)OCCO3)CCCCC1` was -1.03% (inactive); that for `Cc1cccc(Oc2c([N+](=O)[O-])c(=O)n(C)c3ccccc23)c1` was -101% (active).
With `Cc1cccc(CC2(O)C(=O)Nc3ccccc32)n1` (stereo not given), the activity change is 12.5% (inactive).
For `COc1ccc(S(=O)(=O)N2CCN(C)CC2)c(C)c1`, the activity change was -5.01% (inactive).
For `CC1(C)CCSC(/C=C/c2ccccc2)=N1`, the activity change is -102% (active).
With `O=C(CCCN1C(=O)C(c2ccccc2)Oc2cccnc21)Nc1ccccc1Br` (stereo not given) the figure was -9.67% (inactive); with `OCC(O)C1OCOC(C(O)CO)C1O` (stereo not given), -2.84% (inactive).
Turning to `COc1cccc2cc(-c3cc(=O)oc4cc(C)c(O)cc34)oc12`, the activity change was 0.212% (inactive).
The value for `COc1ccc(-c2[nH][nH]c(=O)c2NC(=O)c2ccc([N+](=O)[O-])cc2)cc1` was 16% (inactive).
For `COc1ccc(C)cc1NC(=O)CSc1cccc[n+]1[O-]`, the activity change was 0.963% (inactive).
Take `COc1cc2[nH]c(O)c(C=O)c2cc1OC`: the activity change is -8.17% (inactive).
Take `CCNC(=O)CN(c1ccc(C)cc1)S(=O)(=O)c1ccc(SC)cc1`: the activity change was -55.3% (active).
With `Cc1onc(-c2c(F)cccc2Cl)c1C(=O)Nc1cccc(S(=O)(=O)N2CCCCC2)c1`, the activity change was -19.9% (inactive).
As for `Cc1ccc(S(=O)(=O)Nc2ccccc2CNc2c(C)n(C)n(-c3ccccc3)c2=O)cc1`, the activity change was -4.94% (inactive).
Regarding `Cc1ccc(CN(C(=O)c2sc3ccccc3c2Cl)C2CCS(=O)(=O)C2)cc1` (stereo not given), the activity change is -2.89% (inactive).
Take `O=C(NC1CC1)C(Cc1ccccc1)NS(=O)(=O)c1ccccc1F` (stereo not given): the activity change was 20.4% (inactive).
With `CCOc1ccc2nc(C(=O)N3CCCC(C)C3)sc2c1` (stereo not given) the figure was -10.2% (inactive); with `O=C(Nc1ccccc1F)c1cc(S(=O)(=O)N2CCCCC2)cs1`, 6.67% (inactive); with `CC1CCN(C(=O)COC(=O)CCC(=O)c2cccs2)CC1`, 5.83% (inactive).
For `O=C(Nc1nccs1)c1cc(S(=O)(=O)N2CCOCC2)c(Cl)cc1Cl`, the activity change is -105% (active).
Take `c1cc(-c2ccc3[nH]ccc3c2)n2ccnc2c1`: the activity change is 10.3% (inactive).
As for `O=C(NCc1ccco1)c1cccc(-c2ccc3nncn3c2)c1`, the activity change was 0% (inactive).
For the compound `COc1ccccc1CNC(=O)c1cc(-c2cc(Cl)ccc2C)n[nH]1`, the activity change is -16.3% (inactive).
As for `Cc1ccc(S(=O)(=O)C2C(=O)NC3(C)CC2c2ccccc2O3)cc1` (stereo not given), the activity change was 12.4% (inactive).
As to `Cc1ccc(N2CCN(c3ccc(C)cc3)C2c2ccccn2)cc1`, the activity change is -6.85% (inactive).
`N#C/C(=C\c1ccc(-c2cccc([N+](=O)[O-])c2)o1)C(=O)NCCN1CCOCC1`: the activity change is -79.4% (active).
Take `N#CC1=C(N)OC2=C(C(=O)CCC2)C1C1CC=CCC1` (stereo not given): the activity change is 0.456% (inactive).
Take `CN(Cc1ccccc1)C(=O)c1ccc(COc2ccccc2)cc1`: the activity change was -71.5% (active).
With `CCOc1ccc(C(=O)Nc2ccncc2)cc1`, the activity change is -73.6% (active).
Turning to `CC(=O)NC(C)(C)C1CC=C(C)/C(=N\O)C1` (stereo not given), the activity change was 3.35% (inactive).
For `O=C(COc1nc2ccccc2nc1N1CCOCC1)NCC(F)(F)F`, the activity change was 0.929% (inactive).
Regarding `C=CCC[C@@H](Cc1ccc(F)cc1)C(=O)O[C@H](CNC(=O)[C@H](CC=C)CC(=O)N(CCO)Cc1ccccc1)c1ccccc1`, the activity change was -58.8% (active).
Regarding `COc1ccc2c(c1OC)C(=O)OC2Nc1nc(-c2ccccc2)cs1` (stereo not given), the activity change is -117% (active).
Regarding `c1ccc(C[C@H]2CNCCN2CCC23CC4CC(CC(C4)C2)C3)cc1`, the activity change is -74.5% (active).
Turning to `COC(=O)c1ccccc1Oc1c(F)c(F)nc(N2CCOCC2)c1F`, the activity change was 5.09% (inactive).
`Nc1nc(NC(=O)/C=C/c2ccc(F)cc2)nn1-c1ccccc1`: the activity change is -2.85% (inactive).
With `CNC(=O)C[C@H]1C(=O)N(Cc2ccccc2)C[C@@H]1CSC`, the activity change was -8.27% (inactive).
Take `Cc1cc(C)c(NC(=O)C[N+](C)(C)CC(O)COc2cccc3ccccc23)c(C)c1` (stereo not given): the activity change is -86% (active).
The value for `O=C(c1ccc2nc(N3CCOCC3)sc2c1)N1CCN(c2ccc(Cl)cc2)CC1` was 1.67% (inactive); that for `O=C(Cc1ccc([N+](=O)[O-])cc1)NCCc1ccc2c(c1)OCO2` was 0% (inactive); that for `O=C(NCc1ccccc1)C(c1ccc(F)cc1)N1CCN(C(=O)C2CCCO2)CC1` (stereo not given) was 0% (inactive).
With `Cc1cc2c(cc1C)N1C(=O)c3cc4ccccc4cc3NC(=O)C1C(=O)N2` (stereo not given), the activity change is 0% (inactive).
Take `CC(=O)N1CCc2cc(Br)cc(S(=O)(=O)CCC(=O)Nc3c(C)n(C)n(-c4ccccc4)c3=O)c21`: the activity change is 4.54% (inactive).
With `CCS(=O)(=O)Nc1cccc(-c2cc(-c3ccccc3)c3cc(C)ccc3n2)c1`, the activity change was -99.4% (active).
With `CCOC(=O)C1(CCOc2ccccc2)CCN(C(=O)c2cncs2)CC1`, the activity change is -28.5% (inactive).
`C[C@H]1CN([C@@H](C)CO)C(=O)CCCn2cc(nn2)CO[C@@H]1CN(C)C(=O)Nc1ccccc1`: the activity change was -2.98% (inactive).
In the case of `CC(C)c1cc(C(=O)N(C)C2CCCN(Cc3ccccc3F)C2)n(C)n1` (stereo not given), the activity change is 41.9% (inactive).
For the compound `O=C(Nc1ccc2c(c1)[C@@H]1C[C@@H](CC(=O)N3CCCCC3)O[C@@H](CO)[C@@H]1O2)NC1CCCCC1`, the activity change was 7.94% (inactive).
Turning to `Nn1c(SCC(=O)Nc2nccs2)nnc1-c1ccco1`, the activity change is -6.29% (inactive).
Turning to `CC(C)(C)NC(=O)Cn1c(SCC(=O)Nc2nccs2)nc2ccccc21`, the activity change is -11.3% (inactive).
With `CCOC(=O)Cc1csc(NC(NC(=O)OCC)(C(F)(F)F)C(F)(F)F)n1`, the activity change was 2.86% (inactive).
In the case of `CC(C)Cc1nnc(NC(=O)CCc2ccccc2)s1`, the activity change is 8.78% (inactive).
Consider `CN(C)c1ccc(/C=C/C(=O)c2ccc(O)cc2)cc1[N+](=O)[O-]`, for which the activity change was -97.8% (active).
As to `O=C(NCc1ccc(F)cc1)c1cc(C2CCCCN2C(=O)C2CCCCC2)on1` (stereo not given), the activity change is -0.0267% (inactive).
Regarding `O=C(Nc1cc(Br)ccc1F)c1nc[nH]c1C(=O)NCc1ccccc1`, the activity change is -4.71% (inactive).
As to `COc1ccccc1NC(=O)C[n+]1ccccc1`, the activity change was 33.7% (inactive).
For the compound `O=C(NCCN1CCOCC1)C1CCN(S(=O)(=O)c2ccccc2)CC1`, the activity change was 0.358% (inactive).
The value for `CCCNC(=O)C1(C)CCN(Cc2csc(-c3ccc(Cl)cc3)n2)C1` (stereo not given) was -26.3% (inactive); that for `CC(C)c1cccc(-c2csc(C(O)c3ccccc3)n2)c1` (stereo not given) was 43.6% (inactive).
The value for `COc1cccc(C(=O)OCC(=O)c2[nH]c(C)c(C(C)=O)c2C)c1` was 12.1% (inactive); that for `Cc1ccc(Cn2cc(C(=O)NN)c(=O)c3ccc(F)cc32)cc1` was -11.4% (inactive).
As to `COc1cccc(CNc2nc3cc(-c4csc5ccccc45)sc3c(=O)n2C)c1`, the activity change was -22.5% (inactive).
Take `Clc1ncn(CCOc2ccccc2)c1Cl`: the activity change was -9.73% (inactive).
For `COc1cc(CC(=O)NCc2cccs2)cc(OC)c1OC`, the activity change is 0% (inactive).
For `CN(NC(=O)c1ccccc1F)c1nc(C(F)(F)F)nc2ccccc12`, the activity change was 94.2% (inactive).
With `CCn1cc(CN2CCC(C(=O)Nc3cccc(-c4cccc(Cl)c4)c3)CC2)cn1` the figure was -79.5% (active); with `O=C(CSc1ccccc1F)NC1CCS(=O)(=O)C1` (stereo not given), -10.4% (inactive); with `COC(=O)[C@@]1(Cc2ccc(F)cc2)[C@H]2c3cc(C(=O)N4CCCC4)n(C[C@H](O)CO)c3C[C@H]2CN1C(=O)c1ccccc1`, -0.432% (inactive).
In the case of `CCC(C(=O)Nc1c(C)cccc1C)n1c(-c2cc(C)cs2)nc2ccccc21` (stereo not given), the activity change is -9.28% (inactive).
`O=C(COC(=O)COc1ccccc1F)Nc1cccc(S(=O)(=O)N2CCCCC2)c1`: the activity change was -4.52% (inactive).
